Our source for the inhibition values is PubChem BioAssay AID1347420 (Sanford-Burnham Center for Chemical Genomics, 2020).

Molecules are shown by their SMILES. The whole screen tested about 1,300 compounds, of which about 980 (75%) were called active. About 4% were inconclusive and are not listed. This is one part of the list.

The target in this assay is Sulfhydryl oxidase 1 (Homo sapiens) (UniProt O00391). As to the kind of experiment: QSOX1 enzyme inhibitors, primary screen, biochemical, HyperBlu H2O2 luminescence, HTS (AID 1347420). Note: values above 100% were filed as inconclusive. As to conditions: recombinant QSOX1, HyperBlu H2O2 luminescence; at 12.5 µM; hits give high values; active = any value above zero.
Sequence of Sulfhydryl oxidase 1 (Homo sapiens) (O00391 whole entry, looked up): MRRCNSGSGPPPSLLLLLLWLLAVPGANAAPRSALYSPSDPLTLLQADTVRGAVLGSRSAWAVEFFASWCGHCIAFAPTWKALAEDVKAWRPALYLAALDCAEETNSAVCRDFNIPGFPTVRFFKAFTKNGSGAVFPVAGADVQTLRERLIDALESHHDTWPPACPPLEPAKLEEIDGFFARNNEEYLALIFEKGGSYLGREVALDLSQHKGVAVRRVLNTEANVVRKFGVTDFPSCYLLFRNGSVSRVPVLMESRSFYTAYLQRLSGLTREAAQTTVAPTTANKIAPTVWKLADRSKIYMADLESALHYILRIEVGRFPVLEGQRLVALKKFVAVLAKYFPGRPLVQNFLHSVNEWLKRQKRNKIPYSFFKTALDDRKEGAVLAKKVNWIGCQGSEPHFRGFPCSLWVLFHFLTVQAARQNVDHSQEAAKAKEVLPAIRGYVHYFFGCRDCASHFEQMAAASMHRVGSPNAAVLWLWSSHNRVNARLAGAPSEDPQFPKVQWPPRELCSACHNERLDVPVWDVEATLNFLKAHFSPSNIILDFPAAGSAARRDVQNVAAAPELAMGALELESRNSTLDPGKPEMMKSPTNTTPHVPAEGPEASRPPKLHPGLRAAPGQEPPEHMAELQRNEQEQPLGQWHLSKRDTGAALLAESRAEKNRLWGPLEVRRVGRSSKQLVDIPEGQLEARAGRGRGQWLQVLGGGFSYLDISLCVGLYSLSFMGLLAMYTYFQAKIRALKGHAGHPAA
In general, inhibition refers to the change of the read-out against control, counted positive when it falls. For `CN1CC(=O)N/C1=N\C(=O)Nc1cccc(Cl)c1`, the inhibition was -0.6% (inactive).
Next, `CN1Cc2sccc2C(c2ccc(O)c(O)c2)C1` (stereo unspecified): 84.1% (active).
`COc1cc2c(cc1OC)C1CC(=O)C(CC(C)C)CN1CC2` (stereo unspecified): the inhibition was 6.3% (active).
With `O=c1ccc2c(OCCCCc3ccccc3)c3ccoc3cc2o1` the figure was 18.3% (active); with `COc1cccc(OC)c1OCCNCC1CSc2ccccc2O1` (stereo unspecified), -4.6% (inactive); with `CCSC(=N)N`, 3% (active).
Next, `NC[C@H](O)c1ccc(O)c(O)c1`: 55.1% (active).
Next, `CN1[C@@H](CC(=O)c2ccccc2)CCC[C@H]1C[C@H](O)c1ccccc1`: 15.5% (active); `OCc1cc(C(O)CNCCCCCCOCCCCc2ccccc2)ccc1O` (stereo unspecified): 34.4% (active).
On to `CCC1C(=O)OCC1Cc1cncn1C` (stereo unspecified), for which the inhibition is -0.2% (inactive).
`NCCS(=O)(=O)O`: the inhibition is 9.8% (active).
With `O=C(O)[C@@H]1C[C@@H](C(=O)O)N1` the figure was 4.5% (active).
Next, `CCCCC/C=C\CC(O)/C=C/c1cccc(CC(O)CCCCO)n1` (stereo unspecified): -9.6% (inactive); `CN(C)CC[C@@H](c1ccc(Cl)cc1)c1ccccn1`: 3.5% (active).
Next, `CCCn1c(=O)c2[nH]c(C3CCCC3)nc2n(CCC)c1=O`: 5.5% (active); `CCCCCCCCCCCCCCCCCCNC(=O)OCC(COP(=O)([O-])OCC[n+]1ccsc1)OC` (stereo unspecified): 10.6% (active).
With `CC(C)NCC(O)COc1ccc(COCCOC(C)C)cc1` (stereo unspecified), the inhibition was -12.7% (inactive).
Next, `Cc1nnc(SCC2=C(C(=O)O)N3C(=O)[C@@H](NC(=O)Cn4cnnn4)[C@H]3SC2)s1`: 10.4% (active).
Regarding `CCCCCCCCCCC/C=C\C(C)(C)/C=C\CCCC(=O)O`, the inhibition was 25.2% (active).
With `CN(C)CC/C=C1\c2ccccc2COc2ccccc21` the figure was 5% (active).
As for `Cc1cnc(NC(=O)C2=C(O)c3ccccc3S(=O)(=O)N2C)s1`, the inhibition was 44.2% (active).
Next, `O=C(O)COCCN1CCN(C(c2ccccc2)c2ccc(Cl)cc2)CC1` (stereo unspecified): 6.6% (active); `CC(C)Cn1c(=O)n(C)c(=O)c2[nH]cnc21`: -4.6% (inactive).
With `Cc1[nH]c(=O)c(C#N)cc1-c1ccc2nccn2c1` the figure was 1% (active); with `CN(C)S(=O)(=O)c1ccc2c(c1)/C(=C/c1cc3c([nH]1)CCCC3)C(=O)N2`, 52.1% (active); with `CCCCS(=N)(=O)CCC(N)C(=O)O` (stereo unspecified), -11.1% (inactive).
Consider `CCOC(=O)C1=C(C)NC(C)=C(C(=O)OCC)C1c1c(F)c(F)c(F)c(F)c1F`, for which the inhibition was -4.7% (inactive).
Regarding `O=c1[nH]c2cc([N+](=O)[O-])c([N+](=O)[O-])cc2[nH]c1=O`, the inhibition is 87% (active).
With `Cc1cccc(C)c1NC(=O)C(C)N` (stereo unspecified) the figure was 17.2% (active); with `O=C1CCC(c2ccc(-n3ccnc3)cc2)=NN1`, 10% (active).
With `NC(=O)N1c2ccccc2C=Cc2ccccc21` the figure was 12.3% (active).
Next, `NC1C=CC=C(C(=O)O)C1` (stereo unspecified): 21.6% (active); `O=C(O)c1cc2cc(Cc3cccnc3)ccc2o1`: 12.1% (active).
In the case of `CCCN1C[C@H](CSC)C[C@@H]2c3cccc4[nH]cc(c34)C[C@H]21`, the inhibition was 31% (active).
Next, `COc1ccc(CN(CCN(C)C)c2ccccn2)cc1`: 36.6% (active); `CNCCC(Oc1ccc(C(F)(F)F)cc1)c1ccccc1` (stereo unspecified): -9.7% (inactive).
On to `Nc1ccc(CCNc2ncnc3c2ncn3C2OC(CO)C(O)C2O)cc1` (stereo unspecified), for which the inhibition is 36.3% (active).
For the molecule `NC(=O)OCC(COC(N)=O)c1ccccc1`, the inhibition is 6.4% (active).
For `CCN(CC)CCCC(C)Nc1c2ccc(Cl)cc2nc2ccc(OC)cc12` (stereo unspecified), the inhibition was -13% (inactive).
On to `CN1C2CCC1CC(OC(=O)C(O)c1ccccc1)C2` (stereo unspecified), for which the inhibition was 6.4% (active).
Next, `Cn1cc(C2=C(c3ccc(Cl)cc3Cl)C(=O)NC2=O)c2ccccc21`: 25.7% (active).
In the case of `CC1(C)C(=O)N(CCN2CCC(C(=O)c3ccc(F)cc3)CC2)c2ccccc21`, the inhibition is 7.2% (active).
Next, `COc1ccc2c(c1)c(CC(=O)O)c(C)n2Cc1ccc(Cl)cc1`: 5.8% (active).
With `COc1cc2c(c(OC)c1OC)-c1ccc(OC)c(=O)cc1[C@@H](NC(C)=O)CC2` the figure was -1% (inactive); with `CSc1ccc2c(c1)C(N1CCN(C)CC1)Cc1ccccc1S2` (stereo unspecified), 1.3% (active); with `c1ccc2nc(C3=NCCN3)ccc2c1`, -4.5% (inactive).
In the case of `C=C1C[C@@]23CC[C@H]4[C@@](C)(CCC[C@@]4(C)C(=O)O)[C@@H]2CC[C@]1(O)C3`, the inhibition was 9% (active).
As to `CC(N)(C(=O)O)c1ccc(C(=O)O)cc1` (stereo unspecified), the inhibition is 10.5% (active).
With `CN(C)C(=O)C(CCN1CCC(O)(c2ccc(Cl)cc2)CC1)(c1ccccc1)c1ccccc1` the figure was -0.4% (inactive); with `NCCC1CCCC(CCN)N1` (stereo unspecified), 6.6% (active); with `CC(C)(C=O)Cc1cc(C(C)(C)C)c(O)c(C(C)(C)C)c1`, 2.8% (active).
With `C=CCn1c(=O)c2c(nc(-c3ccc(S(=O)(=O)O)cc3)n2C)n(C)c1=O` the figure was 1.4% (active); with `CCCC1O[C@@H]2C[C@H]3[C@@H]4CCC5=CC(=O)C=C[C@]5(C)[C@H]4[C@@H](O)C[C@]3(C)[C@]2(C(=O)CO)O1` (stereo partly specified), 4.1% (active).
Consider `NC(=S)c1ccc[n+]([C@@H]2O[C@@H](COP(=O)([O-])OP(=O)(O)OC[C@H]3O[C@@H](n4cnc5c(N)ncnc54)C(OP(=O)(O)O)[C@H]3O)C(O)C2O)c1` (stereo partly specified), for which the inhibition was 4.8% (active).
Next, `CC(C)NCC(O)COc1ccc(CCOCC2CC2)cc1` (stereo unspecified): 11.4% (active); `NC12CC3CC(CC(C3)C1)C2`: 33.3% (active).
Turning to `C1CCc2nnnn2CC1`, the inhibition was 15.2% (active).
Take `O=c1[nH]c(=O)c2nc3ccccc3nc2[nH]1`: the inhibition was 3.9% (active).
Next, `CC(C)C(=O)c1c(C(C)C)nn2ccccc12`: 12.7% (active).
Next, `CC(=O)N[C@@H](Cc1c[nH]c2ccccc12)C(=O)OCc1cc(C(F)(F)F)cc(C(F)(F)F)c1`: 4.9% (active); `CCCOc1ccccc1-c1nc2n[nH]nc2c(=O)[nH]1`: 15.8% (active); `Cc1nc2sccn2c(=O)c1CCN1CCC(=C(c2ccc(F)cc2)c2ccc(F)cc2)CC1`: 7.1% (active).
As for `CCCN(CCC)C(=O)C(CCC(=O)O)NC(=O)c1ccccc1` (stereo unspecified), the inhibition was 12% (active).
Next, `NC1CCN(c2cccc(Cl)n2)CC1`: 4.2% (active).
Next, `COCC(=O)O[C@]1(CCN(C)CCCc2nc3ccccc3[nH]2)CCc2cc(F)ccc2[C@@H]1C(C)C`: 2.9% (active); `Cc1ccc2nc(CN(CCN(Cc3nc4ccc(C)cc4[nH]3)Cc3nc4ccc(C)cc4[nH]3)Cc3nc4ccc(C)cc4[nH]3)[nH]c2c1`: -0.7% (inactive).
With `Nc1ncnc2c1ncn2C1CCCC1` the figure was 12.4% (active); with `O=c1cc(-c2ccccc2F)[nH]c2cc3c(cc12)OCO3`, 6.4% (active); with `CN(C)CCOC(C)(c1ccccc1)c1ccccn1` (stereo unspecified), 6.5% (active).
Turning to `O=C(O)C1=CC(=C(c2ccc(O)c(C(=O)O)c2)c2ccc(O)c(C(=O)O)c2)C=CC1=O`, the inhibition is 42.3% (active).
For the molecule `CC(=O)/C(C)=N/O`, the inhibition is -16.7% (inactive).
With `C[C@](N)(Cc1ccc(O)c(O)c1)C(=O)O` the figure was 36.6% (active).
Consider `Nc1cc(=O)[nH]c(N)n1`, for which the inhibition was 11.6% (active).
Turning to `NC(=O)c1ccc2[nH]ccc2c1`, the inhibition is -15.5% (inactive).
With `O=C(O)[C@@H]1C[C@H](C(=O)O)N1` the figure was -18.8% (inactive); with `N[C@@H](Cc1ccc(O)c(I)c1)C(=O)O`, 14.8% (active).
With `CSC(N)=NCCC[C@H](N)C(=O)O` the figure was 8% (active).
With `CC(=O)Nc1nnc(S(N)(=O)=O)s1` the figure was 14.5% (active); with `Nc1nc(OCc2ccccc2)c2[nH]cnc2n1`, 5.5% (active); with `S=C(Nc1ccccc1)Nc1nccs1`, 35.5% (active).
For `CC[N+](CC)(CC)CC`, the inhibition is -0.4% (inactive).
Turning to `NC[C@H]1O[C@@H](n2cnc3c(N)ncnc32)[C@H](O)[C@@H]1O`, the inhibition is 16.1% (active).
Next, `O=c1[nH]cnc2[nH]ncc12`: 19.2% (active).
Turning to `Fc1ccc([C@@H]2CCNC[C@H]2COc2ccc3c(c2)OCO3)cc1`, the inhibition is 15.8% (active).
Consider `CCNC(=O)N1CCN(CCCC(c2ccc(F)cc2)c2ccc(F)cc2)CC1`, for which the inhibition was 8.8% (active).
Turning to `N[C@H](CCCP(=O)(O)O)C(=O)O`, the inhibition was 13.7% (active).
Take `Fc1cccc(/C=N/N=C/c2cccc(F)c2)c1`: the inhibition is -1.8% (inactive).
Next, `c1cnc2c(c1)ccc1cccnc12`: 9.8% (active).
`CN=c1nc(-c2ccccc2)n(-c2ccccc2)s1`: the inhibition was 25.4% (active).
Next, `CC#C[C@]1(O)CC[C@H]2[C@@H]3CCC4=CC(=O)CCC4=C3[C@@H](c3ccc(N(C)C)cc3)C[C@@]21C`: 89.8% (active); `CC(=O)NNC(=O)N1Cc2ccccc2Oc2ccc(Cl)cc21`: 17.2% (active).
`Cc1cn([C@H]2C=C[C@@H](CO)O2)c(=O)[nH]c1=O`: the inhibition was 21.2% (active).
With `CCOC(=O)N1CCC(=C2c3ccc(Cl)cc3CCc3cccnc32)CC1` the figure was 13.2% (active).
Next, `CSc1ccccc1N1CCN(CCCCCC(=O)NC2CCCc3ccccc32)CC1` (stereo unspecified): 11.3% (active); `CN1CCN(CCCN2c3ccccc3Sc3ccc(C(F)(F)F)cc32)CC1`: 97% (active).
With `CC(=O)[C@]1(O)Cc2c(O)c3c(c(O)c2[C@@H](O[C@H]2C[C@H](N)[C@H](O)[C@H](C)O2)C1)C(=O)c1ccccc1C3=O`, the inhibition was 50.8% (active).
`CSc1ccc(C(=O)c2[nH]c(=O)[nH]c2C)cc1`: the inhibition is -9% (inactive).
For the molecule `CC(C)NC[C@H](O)c1ccc(O)c(O)c1`, the inhibition is 38.5% (active).
With `Cc1ccc(O)c(N=Nc2ccccc2)n1`, the inhibition is 30.2% (active).
On to `CCCCCCCCCCC(C)(C)C(=O)Nc1c(OC)cc(OC)cc1OC`, for which the inhibition was 15.9% (active).
`CC1CC2C3CCC4=CC(=O)C=C[C@]4(C)[C@@]3(F)[C@@H](O)C[C@]2(C)[C@@]1(O)C(=O)CO` (stereo partly specified): the inhibition is 11.4% (active).
Take `CCCn1c(=O)c2c(ncn2C)n(CCC)c1=O`: the inhibition was 11.9% (active).
On to `CCN(CC)CCCC(C)Nc1ccnc2cc(Cl)ccc12` (stereo unspecified), for which the inhibition is 4.6% (active).
With `CCCc1c(OCCCOc2ccc(OCC(=O)O)cc2)ccc(C(C)=O)c1O` the figure was 17.6% (active); with `Cc1cnc(C(=O)NCCc2ccc(S(=O)(=O)NC(=O)NC3CCCCC3)cc2)cn1`, -6.9% (inactive).
With `Nc1nc2c(ncn2COC(CO)CO)c(=O)[nH]1` the figure was 10.7% (active).
